Measurements taken from PubChem BioAssay (EPA / NIEHS).
Activity calls are given as the source filed them. Rule for the calls: active = hit-call score of the fitted dose curve at least 0.9, where 1 is the maximum; inactive = score below 0.9.

read-out: Glutamate-cysteine ligase regulatory (GCLM), GCLM (gene 2730); assay: LTEA_HepaRG_GCLM: Life Technologies and Expression Analysis (LTEA) Assay for Glutamate-cysteine ligase regulatory (GCLM) using HepaRG (AID 2283500); details: mRNA level, 48 h; actives raise or lower the signal
Procedure: LTEA_HepaRG is a cell based, multiplexed-readout assay that uses HepaRG, a human liver cell line, with measurements taken at 48 hours after chemical dosing on a 96-well plate.LTEA_HepaRG_GCLM is one of 102 assay component(s) measured in the LTEA HepaRG cell culture assay. It is a marker of Cell proliferation, survival, death.Data from the assay component LTEA_HepaRG_GCLM was analyzed into 1 endpoint. This assay endpoint, LTEA_HepaRG_GCLM, was analyzed with bidirectional fitting relative to DMSO as the negative control and baseline of activity. Using a type of inducible reporter, measures of mRNA induction for gain or loss-of-signal activity can be used to understand regulation of transcription factor activity. To generalize the intended target to other relatable targets, this assay endpoint is annotated to the ligase intended target family, where the subfamily is C-N ligase.
A total of 1060 chemcials from the ToxCast library were tested in eight-point concentration-response experiments. Cell culture and cytotoxicity assays were conducted at Thermo Fisher Scientific's Custom Services facility (Madison, WI). A single lot of human HepaRG cells (Thermo Fisher Scientific, Frederick, MD) was used for the cell culture experiments. 96-well format collagen type I coated plates of human HepaRG cells were prepared using established methods. Briefly, cryopreserved HepaRG cells were thawed, plated at a density of approximately 100,000 cells/well in HepaRG Thaw, Plate, and General Purpose media (HPRG770, Thermo Fisher Scientific), and incubated for 48 hours. 0.5% DMSO was selected as vehicle control to balance the requisite need of DMSO in HepaRG cultures to maintain differentiation (for example, baseline metabolism, proportions of hepatocytes vs. cholangiocytes), while enabling further hepatic receptor pathway activation (for example, PXR and CAR) in response to chemical exposure. 48 hours after plating, the culture medium was replaced with HepaRG Serum-Free Incudtion Media. Cells were exposed to each test chemical in duplicate and maintained in CO2 incubators for another 48 hours. Chemical plates were thawed to room temperature and 200x concentrations of treatment groups were prepared. 8-point conentration-reponse curves were made with the highest exposure at 100 uM, followed by half-log dilutions, all in 0.5% DMSO. Each test plate contained variouse controls, induction positive controls (1mM phenobarbital), cytotoxicity positive controls ([…] aflatoxin B1), vehicle controls (0.5% DMSO), and total lysis controls (0.5% DMSO). Cell morphology images were taken using an Essen IncuCyte FLR automated microscope, with six 96-well plates imaged in about 24 minutes. Images were captured and exported and JPEG files. Spent culture media was transfered to black-well plates for the LDH assay, and remaining media was sorted at -80 C for later use. Cells were treated with RLT buffer and frozen until shipped for gene expression analysis. Total RNA was isolated from the cell suspension in 75 uL of Buffer RLT (Qiagen, Germantown, MD 20874) by Quintiles/Expression Analysis (Durham, NC) using a custom isolation procedure. Total RNA from each plate well was transferred to a preamplification plate. Fluidigm's 96.96 Dynamic ArrayTM (Fluidigm, Amsterdam, the Netherlands) technology was used for gene expression analyses by quantitative reverse transcription polymerase chain reaction (qRT-PCR, performed by Quintiles/Expression Analysis, Durham, NC)89. Standard TaqManTM Assays (Applied Biosystems/ThermoFisher Scientific, Foster City, CA) were used to assess the expression of 93 genes selected based on their selectivity and sensitivity to important hepatic receptors known to be modulated by environmental chemicals; importance in human hepatocyte functionality; and hepatotoxicity. […]

AC50, active:
Cc1cc(F)ccc1-c1cc(N2CC[C@@H](O)[C@H]2CO)ncc1N(C)C(=O)C(C)(C)c1cc(C(F)(F)F)cc(C(F)(F)F)c1 46.7 µM, CC1(C)NC(=O)N(c2ccc([N+](=O)[O-])c(C(F)(F)F)c2)C1=O 70.9 µM, Cc1ccc2oc(CN(Cc3ccccc3)C(=O)Nc3c(F)cc(F)cc3F)c(-c3ccc(Cl)cc3)c2c1 44.2 µM, OC12N=C(c3ccccc3)SC1Cc1cc(Cl)ccc12 (stereo not given) 25.1 µM, O=CCCCC=O 0.236 µM, COc1ccc2cc(S(=O)(=O)N[C@H](CC(=O)N[C@H](Cc3ccc(CN4[C@H](C)CCC[C@@H]4C)cc3)C(=O)N(C)C(C)C)c3ccc4c(c3)OCO4)ccc2c1 78 µM

outcome, inactive:
O=C(O)c1ccccc1C(=O)OCc1ccccc1, CCCCOC(=O)c1ccc(O)cc1, CC(C)(C)c1cc(/C=C2\SC(N)=NC2=O)cc(C(C)(C)C)c1O, CCN(Cc1cccc(S(=O)(=O)O)c1)c1ccc(C(=C2C=CC(=[N+](CC)Cc3cccc(S(=O)(=O)O)c3)C=C2)c2ccccc2S(=O)(=O)[O-])cc1, Cc1occc1C(=O)Nc1ccc(C(=O)N2CCC(F)(F)/C(=C\C(=O)N3CCC(N4CCCCC4)CC3)c3ccccc32)cc1, NCc1cccc(C2CCN(C(=O)c3ccc(C#Cc4ccccc4F)o3)CC2)c1, O=C(O)c1ccccc1-n1cc(C(=O)O)c(=O)c2cc(Nc3c(F)cc(F)cc3Cl)c(Cl)cc21, O=C(Nc1ccc(Cl)cc1)Nc1ccc(Cl)c(Cl)c1, Clc1cc(Cl)c2c(c1)N=C1CCCCCN1C2, CCN(CC)C(=O)c1cc(S(=O)(=O)Cc2ccccc2)c(N2CCC(c3ccccc3)CC2)cc1N(CC)CCN(C)C, O=C1c2ccccc2C(=O)N1CCc1noc(-c2ccc(CN3CCCCCC3)s2)n1, CCCCOC(=O)CC(CC(=O)OCCCC)(OC(C)=O)C(=O)OCCCC, Oc1ccccc1, CCCC(=O)OCCC(C)C, CC[C@@H]1C[C@H](N(Cc2cc(C(F)(F)F)cc(C(F)(F)F)c2)C(C)=O)c2cc(C(F)(F)F)ccc2N1C(=O)OC(C)C, O=C(O)Cn1c(=O)n(Cc2ccc(Br)cc2F)c(=O)c2ccc(Cl)cc21, Cc1ncc(CO)c(CO)c1O, CC(C)(O)c1ccc(CNC(=O)c2cccnc2Oc2ccc3nonc3c2)cc1, COCC(C)OCC(C)OCC(C)O (stereo not given), CCCCCCCC[Si](OCC)(OCC)OCC, CCCCCCCCOc1ccc(C(=O)c2ccccc2)c(O)c1, C[C@]12CC[C@@H]3c4ccc(O)cc4CC[C@H]3[C@@H]1CCC2=O, CCCCCCCCOC(=O)c1cc(O)c(O)c(O)c1, c1ccc2n[nH]nc2c1, CN1C(=O)CC[C@H]1c1cccnc1, O=c1c(-c2ccc(O)cc2)coc2cc(O)cc(O)c12, OCCO, CC(O)CC(C)(C)O (stereo not given), CC(C)(c1cc(Br)c(O)c(Br)c1)c1cc(Br)c(O)c(Br)c1, c1ccc2ccccc2c1, C[C@]12CC[C@@H]3c4ccc(O)cc4CC[C@H]3[C@@H]1CC[C@H]2O, CO[C@H]1/C=C/O[C@@]2(C)Oc3c(C)c(O)c4c(O)c(c(/C=N/N5CCN(C)CC5)c(O)c4c3C2=O)NC(=O)/C(C)=C\C=C\[C@H](C)[C@H](O)[C@@H](C)[C@@H](O)[C@@H](C)[C@H](OC(C)=O)[C@@H]1C, CC/C(=C(/CC)c1ccc(O)cc1)c1ccc(O)cc1, CC1=CC(=O)/C(=C(/C)O)C(=O)O1
